Bioassay records from PubChem BioAssay.
SKKanGAS inh: inhibitors of SKKanGAS S. pyogenes growth in kanamycin (SK-promoter or general growth effect); 1.3% of 300,000 active; inhibition, % at 7.5 µM; BacTiter-Glo, 6 h; AID 1662;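 active = mean replicate score, as percent of positive control median, at least 50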;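 note: strain carries kanamycin resistance gene driven by streptokinase promoter and grows in 40 µg/ml kanamycin; loss of luminescence reflects streptokinase promoter inhibition or plain growth inhibition; 0% = median of DMSO wells and 100% = positive control at its reference dose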
Granule exo inh: lytic granule exocytosis inhibition | 0.66% of 360,000 active | inhibition, % at 10 µM | TALL-104 LAMP-1 surface exposure, flow cytometry; cells stimulated with thapsigargin and PMA | AID 651702;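 active = inhibition above about 55%, limit read from the data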
PP1 inh: blocks human PP1-alpha phosphatase, a PP5 counter-screen; 0.9% of 320,000 active; purified PP1alpha, OMFP fluorescence; inhibition, % at 6.7 µM;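 active = inhibition above the mean inhibition of all tested compounds plus 3 SD, computed separately for each screening campaign, cut at about 15% in these data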
IDE act: IDE (human) activation, cell-based; HEK cells, FAbeta-B cleavage, fluorescence polarization; 0% vehicle, 100% cell-free pure enzyme wells; activation, % at 5.96 µM; 0.073% of 340,000 active; AID 493087;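 active = activation above the mean of all tested compounds plus 3 SD, set per screening campaign, cut at about 17% in these data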
Target sequence (P14735 whole entry, looked up): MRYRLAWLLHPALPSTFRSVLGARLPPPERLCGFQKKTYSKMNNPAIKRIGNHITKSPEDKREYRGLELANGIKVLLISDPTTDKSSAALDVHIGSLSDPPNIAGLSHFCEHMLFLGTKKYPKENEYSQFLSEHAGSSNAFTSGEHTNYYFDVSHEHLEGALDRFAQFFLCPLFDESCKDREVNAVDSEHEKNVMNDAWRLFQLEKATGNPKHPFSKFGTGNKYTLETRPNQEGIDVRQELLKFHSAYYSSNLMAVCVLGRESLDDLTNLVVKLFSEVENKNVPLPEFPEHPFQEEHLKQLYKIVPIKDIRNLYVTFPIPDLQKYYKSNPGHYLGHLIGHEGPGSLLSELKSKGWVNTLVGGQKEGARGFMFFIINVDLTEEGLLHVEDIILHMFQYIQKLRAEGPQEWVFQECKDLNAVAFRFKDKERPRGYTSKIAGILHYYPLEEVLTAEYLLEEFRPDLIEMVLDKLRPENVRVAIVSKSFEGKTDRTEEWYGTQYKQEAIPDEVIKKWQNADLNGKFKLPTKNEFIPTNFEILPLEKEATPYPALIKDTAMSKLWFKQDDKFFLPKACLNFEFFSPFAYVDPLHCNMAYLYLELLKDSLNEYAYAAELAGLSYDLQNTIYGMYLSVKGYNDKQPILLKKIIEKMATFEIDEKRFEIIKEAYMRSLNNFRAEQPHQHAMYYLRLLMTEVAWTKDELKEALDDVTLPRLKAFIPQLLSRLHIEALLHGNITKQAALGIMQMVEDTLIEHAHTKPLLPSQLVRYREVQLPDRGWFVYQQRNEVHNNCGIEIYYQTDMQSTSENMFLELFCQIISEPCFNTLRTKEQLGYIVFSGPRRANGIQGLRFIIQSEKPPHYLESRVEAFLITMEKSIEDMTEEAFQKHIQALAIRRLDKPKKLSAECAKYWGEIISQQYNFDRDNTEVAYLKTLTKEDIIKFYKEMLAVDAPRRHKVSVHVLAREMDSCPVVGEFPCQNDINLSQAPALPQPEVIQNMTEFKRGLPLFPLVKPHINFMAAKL
PP5 inh: inhibitors of human protein phosphatase 5 (PP5); purified PP5c, OMFP substrate fluorescence; inhibition, % at 6.7 µM; 0.18% of 320,000 active;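 active = inhibition above the campaign's mean inhibition across all tested compounds plus 3 SD, cut at about 9.5% in these data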;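 note: 0% = DMSO only and 100% = 100 µM cantharidin control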
IDE inh: inhibits human insulin-degrading enzyme in HEK cells; FAbetaB cleavage, fluorescence polarization; P14735; inhibition, % at 5.59 µM; 0.41% of 320,000 active;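 active = percent inhibition above the average of all tested compounds plus 3 SD, set per screening campaign, cut at about 16% in these data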;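 note: IDE supplied by intact live HEK cells; FP after avidin binding of uncleaved biotin substrate so inhibition keeps polarization high; 0% = DMSO wells and 100% = 60 µM reference IDE inhibitor Ii1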
* marks the source's active call; other numbers are inactive results; ? = inconclusive; . = no result shown; ! = not confirmed by another sample. Rows were chosen to be rich in hits. Some 2.8% of all compounds tested hit in one or more screens of this group.

SMILES	SKKanGAS inh	Granule exo inh	PP1 inh	IDE act	PP5 inh	IDE inh
CSc1nsc2nc(=O)c(/C=C3\C=Nc4ccccc43)c(N)n12	50*	-1	-4	-3	0	3
CC(C)OC(=O)CSc1nnc2c(n1)[nH]c1ccc(F)cc12	4	1	0	-2	0	-9
Cc1ccc(S(=O)(=O)SC/C=C/CSS(=O)(=O)c2ccc(C)cc2)cc1	.	78*	.	-30	.	.
CN(Cc1ccccc1)C(=O)Nc1c(Cl)cccc1Cl	.	8	.	.	.	.
O=C(CCl)N(C1CCCC1)C1CCS(=O)(=O)C1 (centres undefined)	-1	-8	0	-1	-1	-2
CCOC(=O)CC1(C)Oc2cc(Cl)ccc2N1S(=O)(=O)c1ccc(C)cc1 (centres undefined)	.	1	.	.	.	.
Cc1cccc(NC(=O)CNC(=O)CSc2nnc(C(F)(F)F)n2C)c1C	.	12	5	5	3	-3
COc1ccc2nc(N3C(=O)C(O)=C(C(=O)c4ccco4)C3c3ccc(OC)c(OC)c3)sc2c1 (centres undefined)	.	-3	.	.	.	.
CCOc1ccc(N(CC(=O)Nc2cc(C)ccc2C)S(=O)(=O)c2c(C)[nH]c(=O)[nH]c2=O)cc1	-1	0	-5	6	-1	-3
Cc1nnc(N/N=C/c2ccc(Br)cc2)n1N	-1	78*	-5	4	2	4
O=C1N/C(=N\N=C\c2cccnc2)SC1Cc1ccc(SC(F)F)cc1 (centres undefined)	93*	-4	-1	5	2	3
Cc1cccc(OC(=O)c2ccc3c(=O)n4c(nc3c2)CCC4)c1	.	6	.	.	.	.
Cc1cc2nc(/N=C(\N)NC(=O)C(C)C)nc(C)c2cc1C	53*	0	4	-5	3	9
O=C(CCn1nnc2ccccc21)Nc1nnc(-c2ccccc2F)s1	-2	0	17*	0	3	1
CC(OC(=O)CCC1CCCC1)C(=O)Nc1ccccc1[N+](=O)[O-] (centres undefined)	-5	-1	-4	0	2	2
CC1OC2CC(=O)OC2C2=C1C(=O)c1c(O)cccc1C2=O (centres undefined)	.	86*	.	.	.	.
CCCN1CCC(NC(=S)Nc2ccc([N+](=O)[O-])cc2)CC1	7	86*	-1	0	-1	1
C#CCOCCOCCOCCNc1nc(N2CCN(C(=O)[C@H](Cc3ccc(O)cc3)n3cc([C@@H](N)C(C)CC)nn3)CC2)nc(N2CCN(C(=O)[C@H](Cc3cc4ccccc4[nH]3)n3cc([C@@H](N)C(C)CC)nn3)CC2)n1 (some centres undefined)	0	9	17*	-3	1	3
CCc1cccc2c(C(=O)COC(=O)/C=C/c3ccc(O)c(OC)c3)c[nH]c12	51*	-4	3	-4	6	8
CCOC(=O)NC(NC(=S)Nc1ccc(OCC)cc1)C(Cl)(Cl)Cl (centres undefined)	2	-4	1	-2	-1	-2
Cc1cc(C)c2[nH]c(O)c(N=NC(=S)NCC3CCCO3)c2c1 (centres undefined)	0	-1	-1	-2	0	0
Cc1nc2c(-c3ccccc3)c(C)[nH]n2c(=O)c1Cc1ccccc1	52*	-4	4	.	3	2
Cc1cccc(N2CCN(S(=O)(=O)c3ccc4[nH]c(=O)ccc4c3)CC2)c1C	-7	0	16*	-5	1	3
CCC(C)(CC(=O)Nc1nccs1)c1ccccc1 (centres undefined)	2	-1	2	-4	-1	-5
CCOc1ccc(N2C(=O)c3ccc(C(=O)OCC(=O)N(CC)C4CCS(=O)(=O)C4)cc3C2=O)cc1 (centres undefined)	-7	-1	2	0	-1	0
SMILES	SKKanGAS inh	Granule exo inh	PP1 inh	IDE act	PP5 inh	IDE inh
CCOC(=O)C1(Cc2cccc(OC)c2)CCN(Cc2ccc(OC)c(O)c2)CC1	-14	0	2	1	0	1
O=C(O)c1cccc(CSc2nc(-c3ccc(Cl)cc3)cc(C(F)(F)F)n2)c1	28	-1	17*	8	6	6
O=C(Nc1nnc(-c2ccncc2)o1)c1cccc(N2C(=O)CCC2=O)c1	-1	-2	1	2	3	-1
COc1cccc(-c2nc(N3CCCCC3C)c3ccccc3n2)c1O (centres undefined)	76*	31	-3	4	4	2
O=C(O)CSc1c(-c2ccccc2)c2cc(Cl)ccc2[nH]c1=O	-7	1	1	3	0	4
Cc1csc(NC(=O)c2c(O)c3c(n(CC(C)C)c2=O)CCCC3)n1	61*	2	-6	-2	2	-3
COc1cccc(/C=N/NC(=O)c2ccoc2C)c1O	77*	-3	-4	6	-4	1
COc1ccc(OC)c(S(=O)(=O)Oc2ccc(N)c3ccccc23)c1	10	75*	0	5	3	-4
CC(C)[C@H](NS(=O)(=O)c1cccc(Cl)c1)C(=O)OCC(=O)NC(=O)CN1CCCC1=O	.	-6	0	3	2	-5
COc1ccccc1-c1cc(-c2ccccc2)nc(SCC(=O)O)c1C#N	84*	-7	.	4	.	.
S=C1Cc2ccccc2N1	?	94*	.	-30	.	.
O=C(NC1CCCCC1)C(c1ccncc1)N(Cc1ccccc1)C(=O)c1ccc(-c2ccccc2)[nH]1 (centres undefined)	28	3	16*	4	1	-4
CCOC(=O)c1sc(CS(=O)(=O)c2ccc(Cl)cc2)nc1C	4	2	0	0	0	6
c1ccc(CCCNCCCn2cnc3c(OCc4ccccc4)ncnc32)cc1	.	28	.	-1	.	.
COc1ccc2nc(Nc3nc(C)c(C(C)=O)s3)sc2c1	56*	2	3	0	5	6
CCN(CC)Cc1cc(Nc2c3ccccc3nc3c4ccccc4n(C)c23)cc(CN(CC)CC)c1O	.	100*	.	5	.	.
COc1ccc(-n2nnnc2C2(C)CCC(=O)N2Cc2ccccc2)cc1 (centres undefined)	.	-4	.	.	.	.
O=C1Nc2ccccc2S/C1=C/Nc1cccc(Cl)c1	76*	-2	0	5	1	3
COc1ccc(N=Nc2nc(-c3ccccc3)c(-c3ccccc3)[nH]2)cc1	20	4	4	-4	2	-5
C[C@H]1[C@H](C)CC[C@]2(C(=O)O)CC[C@]3(C)C(=CC[C@@H]4[C@@]5(C)CC[C@H](O)C(C)(C)[C@@H]5CC[C@]43C)[C@H]12	107*	4	0	9	1	-1
Oc1c(Br)cc(/C=N/Nc2ccc(Cl)nn2)cc1Br	?	6	2	6	1	6
O=C(CSc1nnc(-c2c[nH]c3ccccc23)o1)N(Cc1ccccc1)c1ccc(F)cc1	23	78*	2	-4	9	-4
